Assay [1] has as its target Thyrotropin-releasing hormone receptor (Homo sapiens) (UniProt P34981). The experiment in a line: qHTS assay to identify small molecule agonists of the thyrotropin-releasing hormone receptor (TRHR) signaling pathway (AID 1346891; calls by dose curve; also: series mostly up to about 58 µM). The method in brief: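 TRHR-expressing HEK293 cells were plated 18 h at 37 °C/5% CO2, loaded with calcium dye 2 h at 37 °C, then given compound in DMSO; fluorescence was read kinetically for 3 min at 1 s intervals.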

Assay [2] is described as follows: Human pregnane X receptor (PXR) small molecule agonists, qHTS cell viability counter screen (AID 1346977). Also: nearly all actives have a fitted effect of over 50% in size. In short, it runs like this: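 PXR-Luc HepG2 cells in medium with 5% charcoal-stripped FBS were pre-incubated 5hr, then exposed to compounds for 24hr at 37C. Viability was read in the same wells by CellTiter-Fluor fluorescence, reagent added after 23hr with a 1hr incubation.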

The nature of assay [3]: Caspase-3/7 induction in HepG2 cells by small molecules, qHTS assay (AID 1346978). Also: nearly all actives have a fitted effect of over 15% in size. The method in brief:
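Wild-type HepG2 cells (2,000/well) were settled 5 h at 37 C, 5% CO2, then exposed to compounds in DMSO for 17 h. Caspase-3/7 activity was read by luminescence 30 min after adding Caspase-Glo 3/7 reagent at room temperature.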

The nature of assay [4]: Caspase-3/7 induction in CHO-K1 cells by small molecules, qHTS cell viability counter screen (AID 1346979). Also: nearly all actives have a fitted effect of over 35% in size. The method in brief:
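Wild-type CHO-K1 cells were seeded at 1,500 per well, rested 5hr at 37 C, then exposed to compounds in DMSO. After 16hr, CellTiter-Fluor reagent was added and fluorescence read 1hr later as the viability measure.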

Assay [5] is described as follows: Caspase-3/7 induction in CHO-K1 cells by small molecules, qHTS assay (AID 1346980). Also: nearly all actives have a fitted effect of over 15% in size. In short, it runs like this: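 Wild-type cells were seeded at 1,500 per well and settled 5 hr at 37 C, 5% CO2, then exposed to DMSO-dissolved compounds for 17 hr. Caspase-Glo 3/7 reagent was added, and luminescence was read after 30min at room temperature.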
Assay [6] can be described thus: Caspase-3/7 induction in HepG2 cells by small molecules, qHTS cell viability counter screen (AID 1346981). Also: series mostly up to about 92 µM; nearly all actives have a fitted effect of over 30% in size. The method in brief:
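Wild-type HepG2 cells, 2,000/well, settled 5 hr at 37 C, 5% CO2 before compound addition. Viability read by CellTiter-Fluor fluorescence, reagent added after 16 hr compound exposure, then 1 hr at 37C, in the same wells as the caspase read.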

Assay [7] concerns the target Cytochrome P450 2C19 (Homo sapiens) (UniProt P33261). In words: Cytochrome P450 Family 2 Subfamily C Member 19 (CYP2C19) small molecule antagonists: luciferase reporter qHTS assay (AID 1671197). Also: nearly all actives have a fitted effect of over 65% in size. Also: potency is read from the fitted curve at half-maximal effect. In short, it runs like this: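 Inhibition of CYP2C19 was scored from loss of luminescence in a P450-Glo proluciferin substrate assay, NADPH-started and run 1 h at 37C, with ketoconazole as positive control.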

Assay [8] concerns the target Cytochrome P450 2C9 (Homo sapiens) (UniProt P11712). The experiment in a line: Cytochrome P450 Family 2 Subfamily C Member 9 (CYP2C9) small molecule antagonists: luciferase reporter qHTS assay (AID 1671198). Also: nearly all actives have a fitted effect of over 50% in size. Also: potency is read from the fitted curve at half-maximal effect. The method in brief:
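CYP2C9 activity was measured with a P450-Glo proluciferin substrate. Enzyme–substrate mix was held with compound for 10 min at room temperature, then NADPH regeneration solution was added for 1 h at 37C. Luciferin product was read as luminescence.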

Assay [9] deals with Cytochrome P450 1A2 (Homo sapiens) (UniProt P05177). The experiment in a line: Cytochrome P450 Family 1 Subfamily A Member 2 (CYP1A2) small molecule antagonists: luciferase reporter qHTS assay (AID 1671199). Also: nearly all actives have a fitted effect of over 50% in size. Also: potency is read from the fitted curve at half-maximal effect. In short, it runs like this:
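P450-Glo CYP1A2 enzyme–proluciferin substrate mix with compound 10 min at room temperature, then NADPH regeneration 1 h at room temperature. Luciferin detection reagent added, luminescence read after 20 min; furafylline positive control.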

Assay [10] addresses Voltage-gated inwardly rectifying potassium channel KCNH2 (Homo sapiens) (UniProt Q12809). The experiment in a line: Human Ether-a-go-go-Related Gene (hERG) channel small molecule antagonists: fluorescence cell-based qHTS assay (AID 1671200).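 Also: hERG-expressing U2OS cells given a thallium stimulus after FluxOR II dye loading; series mostly up to about 77 µM; nearly all actives have a fitted effect of over 50% in size.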 The method in brief:
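U2OS cells expressing the channel were plated at 1000 cells/well, incubated overnight at 37 C, then loaded with FluxOR II thallium-sensitive dye for 1 h at room temperature in the dark, with a further 10 min at room temperature before stimulation.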

The target in assay [11] is Cytochrome P450 3A4 (Homo sapiens) (UniProt P08684). In words: Cytochrome P450 Family 3 Subfamily A Member 4 (CYP3A4) small molecule antagonists: luciferase reporter qHTS assay (AID 1671201). In short, it runs like this: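 P450-Glo CYP3A4 system with proluciferin substrate; compounds preincubated 10 min RT with enzyme-substrate mix, then NADPH regeneration added for 1 h RT. Detection reagent 20 min, luminescence read as relative luminescence units.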

The target of assay [12] is Cytochrome P450 2D6 (Homo sapiens) (UniProt P10635). The experiment in a line: Cytochrome P450 Family 2 Subfamily D Member 6 (CYP2D6) small molecule antagonists: luciferase reporter qHTS assay (AID 1671196). The method in brief:
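Cell-free P450-Glo system: CYP2D6 with proluciferin substrate was pre-incubated with compound for 10 min, then reacted with NADPH regeneration for 1 h at room temperature. Luciferin product was detected after 20 min, and data were reported as relative luminescence units.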

The target in assay [13] is Nuclear receptor subfamily 1 group I member 2 (Homo sapiens) (UniProt O75469). The experiment in a line: Human pregnane X receptor (PXR) small molecule agonists, qHTS assay (AID 1346982). Also: nearly all actives have a fitted effect of over 35% in size. In short, it runs like this: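 PXR-Luc HepG2 reporter cells (CYP3A4-driven luciferase) in 5% charcoal-stripped FBS medium, plated 5 h before compound addition, then treated 24 h at 37C. Luciferase read by ONE-Glo luminescence after 30 min at room temperature.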

Assay [14] has as its target Nuclear receptor subfamily 1 group I member 2 (Rattus norvegicus) (UniProt Q9R1A7). The experiment in a line: Rat pregnane X receptor (rPXR) activation by small molecules, qHTS assay (AID 1346983). Also: nearly all actives have a fitted effect of over 20% in size. The settings on record: rPXR luciferase reporter cells, One-Glo luminescence, 24 h; stronger effect = higher value. In short, it runs like this: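 Cell-based rPXR luciferase reporter assay, 2,000 cells per well, rested 5hr at 37 C before compound addition in DMSO, then 24 hr at 37 C. One-Glo reagent was added and luminescence read after 30 min at room temperature.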

For assay [15], the target named is Nuclear receptor subfamily 1 group I member 2 (Homo sapiens) (UniProt O75469). The experiment in a line: CYP3A4 induction through human pregnane X receptor (PXR) by small molecules, qHTS assay (AID 1346984). Also: nearly all actives have a fitted effect of over 40% in size. The method in brief: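 DPX-2 HepG2 cells carrying a PXR response element and CYP3A4-promoter luciferase construct, treated with compounds 24 hr at 37C. Then P450-Glo CYP3A4 Luciferin-IPA substrate (3uM final) for 3 hr at 37C, One-Glo added, luminescence read.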

The target is the same in assay [16]. In words: Human pregnane X receptor (PXR) activation by small molecules, qHTS assay (AID 1346985). Also: nearly all actives have a fitted effect of over 40% in size. In short, it runs like this: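 DPX-2 cells (HepG2 co-transfected with a PXR response element and a CYP3A4-promoter luciferase construct) were seeded at 2,000 per well, rested 5 hr at 37C, then exposed to DMSO-dissolved compounds for 24 hr. Activation was read as luciferase luminescence.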

Several values for one entry are separate records, joined by “and”; a condition that tells them apart may be missing. Identical values can stand only once. Results filed as inconclusive are left out. More than one record can exist for a structure, and the calls need not agree. Activity calls are given as the source filed them. Unless noted, calls follow the shape of the dose curve; as a rule, active = well fitted curve in the direction sought with a large enough effect in the repeat runs; inconclusive = weak or mixed curves; inactive = no such curve, though single readings can be large; an effect the other way counts as inactive or inconclusive.
% is scaled to controls: 0 for no effect and ±100 for the full control effect.

Chain of Cytochrome P450 2D6 (Homo sapiens) (P10635 whole entry, looked up): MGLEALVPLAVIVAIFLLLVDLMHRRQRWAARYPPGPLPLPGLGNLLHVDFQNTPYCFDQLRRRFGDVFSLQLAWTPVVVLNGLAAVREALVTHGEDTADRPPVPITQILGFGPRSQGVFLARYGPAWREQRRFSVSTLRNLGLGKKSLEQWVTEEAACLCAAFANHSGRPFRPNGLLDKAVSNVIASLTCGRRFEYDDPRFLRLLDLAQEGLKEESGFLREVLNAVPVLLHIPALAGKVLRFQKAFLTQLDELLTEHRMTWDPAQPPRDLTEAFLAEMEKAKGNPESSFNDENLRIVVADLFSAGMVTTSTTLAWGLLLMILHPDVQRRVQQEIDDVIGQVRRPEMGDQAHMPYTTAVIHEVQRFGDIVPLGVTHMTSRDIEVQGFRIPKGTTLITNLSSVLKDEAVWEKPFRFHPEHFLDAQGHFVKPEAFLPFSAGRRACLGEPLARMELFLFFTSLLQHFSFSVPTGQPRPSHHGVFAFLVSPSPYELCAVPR
Chain of Cytochrome P450 2C19 (Homo sapiens) (P33261 whole entry, looked up): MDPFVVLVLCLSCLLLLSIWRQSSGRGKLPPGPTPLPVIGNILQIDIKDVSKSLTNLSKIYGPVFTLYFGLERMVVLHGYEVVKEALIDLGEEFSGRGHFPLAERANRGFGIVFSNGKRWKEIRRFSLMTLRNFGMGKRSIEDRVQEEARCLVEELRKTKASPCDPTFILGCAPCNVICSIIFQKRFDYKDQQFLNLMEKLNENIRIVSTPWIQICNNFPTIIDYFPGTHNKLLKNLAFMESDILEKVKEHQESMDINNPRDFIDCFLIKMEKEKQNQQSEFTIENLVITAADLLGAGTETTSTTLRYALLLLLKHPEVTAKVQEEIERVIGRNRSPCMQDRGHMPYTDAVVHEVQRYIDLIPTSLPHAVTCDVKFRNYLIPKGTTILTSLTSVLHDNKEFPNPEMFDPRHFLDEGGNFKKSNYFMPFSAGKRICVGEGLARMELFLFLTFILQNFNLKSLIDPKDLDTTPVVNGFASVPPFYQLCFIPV
Chain of Nuclear receptor subfamily 1 group I member 2 (Homo sapiens) (O75469 whole entry, looked up): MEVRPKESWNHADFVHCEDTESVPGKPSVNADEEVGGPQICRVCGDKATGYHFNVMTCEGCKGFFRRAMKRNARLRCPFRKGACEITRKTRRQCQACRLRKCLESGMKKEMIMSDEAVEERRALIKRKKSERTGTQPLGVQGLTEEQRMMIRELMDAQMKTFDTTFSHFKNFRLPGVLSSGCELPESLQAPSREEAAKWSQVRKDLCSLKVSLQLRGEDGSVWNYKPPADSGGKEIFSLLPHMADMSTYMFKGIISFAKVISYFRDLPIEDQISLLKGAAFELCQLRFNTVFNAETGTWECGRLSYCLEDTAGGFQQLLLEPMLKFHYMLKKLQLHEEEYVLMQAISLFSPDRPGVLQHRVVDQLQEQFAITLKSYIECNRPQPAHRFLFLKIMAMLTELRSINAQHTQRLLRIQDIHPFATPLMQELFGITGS
Chain of Cytochrome P450 3A4 (Homo sapiens) (P08684 whole entry, looked up): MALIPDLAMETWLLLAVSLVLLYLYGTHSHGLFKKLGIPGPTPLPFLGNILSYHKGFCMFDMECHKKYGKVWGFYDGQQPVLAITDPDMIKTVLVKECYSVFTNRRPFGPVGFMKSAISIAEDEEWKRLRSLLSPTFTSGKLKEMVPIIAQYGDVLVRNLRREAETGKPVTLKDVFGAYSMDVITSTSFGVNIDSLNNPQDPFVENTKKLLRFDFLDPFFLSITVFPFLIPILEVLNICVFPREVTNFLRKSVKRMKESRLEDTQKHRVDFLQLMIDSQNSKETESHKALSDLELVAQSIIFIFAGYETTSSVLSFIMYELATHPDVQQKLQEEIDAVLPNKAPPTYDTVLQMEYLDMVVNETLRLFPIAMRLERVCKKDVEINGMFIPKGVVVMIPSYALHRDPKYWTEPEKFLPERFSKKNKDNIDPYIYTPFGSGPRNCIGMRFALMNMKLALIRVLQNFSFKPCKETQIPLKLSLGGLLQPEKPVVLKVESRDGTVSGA
Chain of Cytochrome P450 2C9 (Homo sapiens) (P11712 whole entry, looked up): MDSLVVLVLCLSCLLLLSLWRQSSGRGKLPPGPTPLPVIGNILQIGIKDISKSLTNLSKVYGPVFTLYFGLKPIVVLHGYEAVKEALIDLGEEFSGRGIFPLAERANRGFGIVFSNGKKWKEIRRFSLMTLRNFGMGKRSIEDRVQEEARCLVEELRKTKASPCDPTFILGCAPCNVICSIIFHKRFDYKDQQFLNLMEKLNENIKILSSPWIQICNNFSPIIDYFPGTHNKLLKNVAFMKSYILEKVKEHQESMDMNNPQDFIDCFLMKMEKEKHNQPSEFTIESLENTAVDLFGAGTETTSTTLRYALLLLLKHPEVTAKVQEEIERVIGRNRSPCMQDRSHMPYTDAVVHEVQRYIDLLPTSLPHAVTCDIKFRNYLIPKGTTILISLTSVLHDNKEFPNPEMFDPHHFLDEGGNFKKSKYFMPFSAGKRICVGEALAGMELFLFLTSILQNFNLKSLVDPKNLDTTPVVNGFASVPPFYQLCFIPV
Chain of Thyrotropin-releasing hormone receptor (Homo sapiens) (P34981 whole entry, looked up): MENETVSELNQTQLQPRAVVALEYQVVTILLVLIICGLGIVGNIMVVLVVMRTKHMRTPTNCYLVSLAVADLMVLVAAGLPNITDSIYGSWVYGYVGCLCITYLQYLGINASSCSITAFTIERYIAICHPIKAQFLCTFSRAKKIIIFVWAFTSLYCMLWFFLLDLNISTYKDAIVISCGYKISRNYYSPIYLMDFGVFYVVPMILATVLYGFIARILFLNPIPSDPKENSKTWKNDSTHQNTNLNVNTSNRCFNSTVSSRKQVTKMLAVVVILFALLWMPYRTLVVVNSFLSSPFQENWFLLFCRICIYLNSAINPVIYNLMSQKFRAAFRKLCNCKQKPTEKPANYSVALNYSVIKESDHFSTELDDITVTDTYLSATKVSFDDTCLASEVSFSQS
Chain of Cytochrome P450 1A2 (Homo sapiens) (P05177 whole entry, looked up): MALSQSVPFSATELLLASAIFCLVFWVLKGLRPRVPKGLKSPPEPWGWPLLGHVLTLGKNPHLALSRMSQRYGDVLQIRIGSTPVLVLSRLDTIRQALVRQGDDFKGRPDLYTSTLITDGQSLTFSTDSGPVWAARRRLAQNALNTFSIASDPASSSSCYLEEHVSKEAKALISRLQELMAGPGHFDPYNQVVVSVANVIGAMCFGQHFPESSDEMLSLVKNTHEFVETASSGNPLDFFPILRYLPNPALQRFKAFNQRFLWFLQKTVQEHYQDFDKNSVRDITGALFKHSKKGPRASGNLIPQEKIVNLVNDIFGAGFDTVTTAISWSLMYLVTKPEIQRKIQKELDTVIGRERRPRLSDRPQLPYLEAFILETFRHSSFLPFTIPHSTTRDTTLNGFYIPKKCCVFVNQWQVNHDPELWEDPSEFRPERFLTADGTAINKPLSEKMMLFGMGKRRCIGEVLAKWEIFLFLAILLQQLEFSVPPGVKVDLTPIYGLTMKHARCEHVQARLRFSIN
Chain of Voltage-gated inwardly rectifying potassium channel KCNH2 (Homo sapiens) (Q12809 whole entry, looked up): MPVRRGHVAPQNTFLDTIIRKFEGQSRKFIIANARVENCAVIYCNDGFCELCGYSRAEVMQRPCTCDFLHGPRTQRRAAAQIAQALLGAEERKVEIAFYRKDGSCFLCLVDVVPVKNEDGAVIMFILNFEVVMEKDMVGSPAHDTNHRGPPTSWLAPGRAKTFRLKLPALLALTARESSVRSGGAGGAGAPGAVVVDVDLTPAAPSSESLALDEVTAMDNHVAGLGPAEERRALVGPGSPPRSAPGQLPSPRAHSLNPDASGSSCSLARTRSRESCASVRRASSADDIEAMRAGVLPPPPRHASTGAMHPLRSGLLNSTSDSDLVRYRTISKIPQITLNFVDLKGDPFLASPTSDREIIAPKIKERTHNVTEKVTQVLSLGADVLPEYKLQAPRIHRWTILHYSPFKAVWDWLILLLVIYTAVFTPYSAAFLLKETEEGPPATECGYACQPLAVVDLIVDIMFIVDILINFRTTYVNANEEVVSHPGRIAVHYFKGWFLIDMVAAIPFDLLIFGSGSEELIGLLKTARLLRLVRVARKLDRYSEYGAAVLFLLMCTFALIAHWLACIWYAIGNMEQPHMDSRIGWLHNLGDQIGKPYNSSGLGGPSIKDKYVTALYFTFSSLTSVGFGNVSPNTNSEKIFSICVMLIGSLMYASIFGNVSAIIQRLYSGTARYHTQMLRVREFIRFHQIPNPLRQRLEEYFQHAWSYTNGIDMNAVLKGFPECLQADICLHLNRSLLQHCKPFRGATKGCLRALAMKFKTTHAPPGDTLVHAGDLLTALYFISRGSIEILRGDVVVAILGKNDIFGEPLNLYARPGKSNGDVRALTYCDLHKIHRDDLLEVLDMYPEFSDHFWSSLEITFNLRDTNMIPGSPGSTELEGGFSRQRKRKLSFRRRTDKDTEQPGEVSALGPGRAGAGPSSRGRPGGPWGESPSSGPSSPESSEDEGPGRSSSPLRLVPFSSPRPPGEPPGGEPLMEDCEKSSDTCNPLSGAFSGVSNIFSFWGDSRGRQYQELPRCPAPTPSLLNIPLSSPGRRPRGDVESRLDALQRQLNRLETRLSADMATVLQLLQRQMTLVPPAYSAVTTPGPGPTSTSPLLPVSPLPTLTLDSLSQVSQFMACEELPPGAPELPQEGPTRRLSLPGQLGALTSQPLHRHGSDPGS
Chain of Nuclear receptor subfamily 1 group I member 2 (Rattus norvegicus) (Q9R1A7 whole entry, looked up): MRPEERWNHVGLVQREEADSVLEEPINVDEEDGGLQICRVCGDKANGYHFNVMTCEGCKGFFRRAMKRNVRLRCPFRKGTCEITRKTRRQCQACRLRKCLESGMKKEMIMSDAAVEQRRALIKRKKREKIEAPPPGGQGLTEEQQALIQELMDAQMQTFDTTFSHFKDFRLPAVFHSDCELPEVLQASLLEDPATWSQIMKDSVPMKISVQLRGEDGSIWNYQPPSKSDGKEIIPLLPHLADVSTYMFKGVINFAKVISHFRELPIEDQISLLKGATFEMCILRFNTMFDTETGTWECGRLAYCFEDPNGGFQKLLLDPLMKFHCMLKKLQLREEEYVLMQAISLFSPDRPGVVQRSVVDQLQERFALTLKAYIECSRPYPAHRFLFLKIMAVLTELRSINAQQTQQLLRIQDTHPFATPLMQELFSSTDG

As to `c1ccc(Oc2ccccc2)cc1`, the compound was classed as inactive in assay [1] and in [5]. The Potency result in assay [2], in [3], in assay [4], in assay [6], in assay [7] and in assay [8] was “inactive” each time. The Potency entry in [9], in [10] and in [11] was “inactive” throughout.

Consider `c1ccc2c(c1)Cc1ccccc1-2`, for which the Potency entry in assay [2], in assay [3], in assay [4], in assay [6], in [12] and in [10] was “inactive” each time. Further, the Potency result in assay [11] was “inactive”. In addition, in [5], the compound was called inactive. Moreover, the Potency entry in [7] is “inactive and 35.6 µM (active)”; in assay [8] it was “inactive and 39.9 µM (active)”; in [9] it was 25.6 µM (active) and 7.96 µM (active).

As for `O=C(O)Cn1c(=O)n(Cc2ccc(Br)cc2F)c(=O)c2ccc(Cl)cc21`, the compound was classed as inactive in assay [1] and in assay [5]. In addition, the Potency entry in [2], in [3], in [12], in assay [7], in assay [10] and in [11] was “inactive” each time. Further, the Potency in assay [8] was 31.7 µM (active) and 15.5 µM (active); in assay [9], 79.6 µM (active) and inactive.

As for `CNC(=S)N(C)C`, the Potency result in assay [2], in assay [3], in assay [4], in assay [6], in assay [12] and in [7] was “inactive” each time. For the same compound, the Potency result in assay [8], in [9], in assay [10] and in [11] was “inactive” each time. The outcome in assay [5] was inactive.

On to `NCCN1CCNCC1`, for which the Potency result in assay [2], in [3], in [4], in [6], in assay [13] and in assay [7] was “inactive” in each case. Further, the Potency result in [8], in [9], in assay [10] and in assay [11] was “inactive” each time. Moreover, the result in [5] was inactive.

As to `NC(=S)NNC(N)=S`, the result in [1] and in [5] was inactive. The Potency entry in assay [2], in assay [3], in assay [4], in [13], in assay [12] and in assay [9] was “inactive” in each case. The Potency entry in [10] and in assay [11] was “inactive” in each case. Moreover, the Potency was 34.7 µM (active) and inactive in assay [7]; 35.6 µM (active) in assay [8].

Consider `O=C(O)CCCCCCCCC(=O)O`, for which the compound was called inactive in [1] and in [5]. The Potency entry in [2], in [3], in assay [4], in assay [6], in assay [12] and in assay [8] was “inactive” throughout. Also, the Potency entry in assay [10] and in assay [11] was “inactive” each time. The Potency in [7] was 50.5 µM (active) and inactive.

Consider `CC(=O)OCCOC(C)=O`, for which the result in assay [1] and in [5] was inactive. Moreover, the Potency entry in assay [2], in assay [3], in assay [4], in assay [6], in [12] and in [7] was “inactive” throughout. Also, the Potency entry in assay [8], in [10] and in assay [11] was “inactive” each time.

With `C=CCc1ccc(OC)c(OC)c1`, the Potency result in [2], in assay [3], in assay [4], in assay [6], in [12] and in [7] was “inactive” in each case. The Potency result in [10] and in assay [11] was “inactive” in each case. For the same compound, in assay [5], the outcome was inactive. In addition, the Potency in assay [9] was 18 µM (active) and 22.4 µM (active).

Turning to `O=C(O)c1ccccc1C(=O)O`, the Potency entry in [2], in assay [3], in [4], in [6], in assay [12] and in [8] was “inactive” throughout. The Potency entry in [10] and in assay [11] was “inactive” each time. In [5], the compound was called inactive. Also, in [7], the Potency was 41.2 µM (active) and 82.1 µM (active).

Turning to `COC(=O)c1cccnc1`, the Potency result in [2], in assay [3], in assay [4], in [6], in [13] and in assay [15] was “inactive” each time. In addition, the Potency entry in assay [12], in assay [7], in assay [8], in [9], in assay [10] and in assay [11] was “inactive” throughout. Besides, the call in assay [5] and in assay [16] was inactive. Moreover, the max activation in assay [14] was -1.84% (inactive).
